# Data published in PubChem BioAssay.
# Where “and” joins values, the source holds several entries; their conditions need not be identical. Equal entries are not always repeated. Some compounds were tested as several samples or in several runs, with calls that do not always agree. Calls of active or inactive are those of the source.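 The calls were made as follows, unless noted: active = thallium flux through the channel raised or lowered by more than 3 SD from vehicle-only wells, actives on both sides; inactive = the rest.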
# Columns and labels:
# [1] = test system: Hepatitis C virus NS3 helicase; assay: HCV NS3 helicase inhibitors, primary screen, biochemical, fluorescence polarization, NIH Clinical Collection (AID 743270; call rule not given here); conditions: NS3 helicase binding to Cy5-dT15 DNA, stronger effect = higher value, concentration not given here
# [2] = target: Single-stranded DNA-binding protein (Escherichia coli (strain K12)) (UniProt P0AGE0); assay: E. coli SSB displacement from DNA, counter-screen for HCV NS3 helicase inhibitor project, biochemical, fluorescence polarization, NIH Clinical Collection (AID 743271; in the data active = inhibition above about 28%); conditions: stronger effect = higher value, concentration not given here
# [3] = fluorescence interference in NS3h assay format, artefact control for HCV NS3 helicase inhibitor project, biochemical, NIH Clinical Collection (AID 743272; call rule not given here;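 also: HCV NS3 helicase with a Cy5 labelled single stranded DNA probe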); conditions: fluorescence interference counterscreen, stronger effect = lower value
# [4] = stimulators of nuclear beta-catenin in C2C12, primary screen, imaging, WNT3A-conditioned medium, mouse C2C12, NPC library (AID 1117326; in the data active = nuclear beta-catenin stimulation mostly above about 4.2%, no sharp cut-off; inactive = mostly below about 10%); conditions: stronger effect = higher value
# [5] = stimulators of insulin release from INS-1E, primary screen, cell-based, 5 mM glucose, NPC library (AID 1117329;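 active = compound raises insulin release from rat beta cells at 5 mM glucose, no numeric limit stated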); conditions: rat INS-1E insulin secretion, at 10 µM, stronger effect = higher value
# [6] = growth inhibition of GSK3B-pretreated HCT116 cells – cell-based, CellTiter-Glo, 0.2 to 20 µM (AID 1117336;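 active = compounds lowering colon cancer cell viability after pretreatment blocking the GSK3B kinase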); conditions: HCT116 viability after GSK3B inhibitor, at 20 µM, stronger effect = higher value
# [7] = inhibition of endothelial tube formation, primary screen, imaging, VEGF stimulated, CD31 staining, tube area, NPC library (AID 1117340;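 active = compound that reduces growth-factor-driven endothelial tube area in a mixed cell culture, no cutoff stated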); conditions: VEGF-stimulated ADSC/ECFC co-culture, at 10 µM, stronger effect = higher value
# [8] = glucagon-like peptide 1 release enhancers, primary assay, NCI-H716 cell line, NPC library (AID 1117341;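 active = compound raises GLP1 secretion from the human gut endocrine cells, with no numeric limit stated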); conditions: NCI-H716 cells, at 10 µM, stronger effect = higher value
# [9] = HCT116 colon cancer cell growth inhibition, primary screen, CellTiter-Glo luminescence, NPC library (AID 1117342;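 active = compounds that lower survival of HCT116 colon cancer cells in the luminescence readout, no numeric limit stated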); conditions: at 20 µM (top of the series)
# [10] = CellTiter-Glo luminescent readout of SW480 viability loss, NPC library primary (AID 1117343;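 active = compounds that lower viability of the colon cancer cells in the luminescence readout, with no numeric limit stated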); conditions: CellTiter-Glo luminescence; at 20 µM (top of the series)
# [11] = decreased DLD-1 cellular survival, CellTiter-Glo luminescent readout, NPC compound collection, primary HTS (AID 1117346;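 active = compounds that lower survival of DLD-1 colon cancer cells in the luminescence readout, no cutoff given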); conditions: DLD-1 viability, CellTiter-Glo luminescence; at 20 µM (top of the series)
# [12] = target: 6-phosphogluconate dehydrogenase, decarboxylating (Homo sapiens) (UniProt P52209); assay: 6PGD enzyme inhibitors, primary screen, biochemical, human, recombinant enzyme, NADPH absorbance (AID 1159550;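 active = at least 20% inhibition of 6-phosphogluconate dehydrogenase activity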); conditions: recombinant 6PGD, NADPH absorbance 341 nm; at 10 µM; stronger effect = higher value
# [13] = differential killing of epithelial or mesenchymal cells, primary screen, imaging, PC-3E GFP, TEM4-18 mCherry, co-culture (AID 1345086;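 active = compounds killing one labelled cell type while sparing the other, by normalised counts and ratio limits, not self-fluorescent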;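 as to all read-outs here: cells exposed to compound for 72 h before imaging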;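 as to red/green cell ratio (normalised): normalised mesenchymal count divided by normalised epithelial count so high means epithelial killing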); conditions: imaging cell counts, at 1 µM; for red/green cell ratio (normalised): actives lie on both sides, counts scaled to control wells, 1 = unselective
# [14] = survival rescue of mitochondrial mutant cells in low glucose, primary screen, MELAS cybrids, Rieske KO mouse fibroblasts, CellTiter-Glo (AID 1508586;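 active = mean z-score across replicates of 1.96 or higher in either the MELAS or the Rieske mutant cell line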;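 also: z relative to plate mean and SD of compound and empty wells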)
# [15] = target: NAD(+) hydrolase SARM1 (Homo sapiens) (UniProt Q6SZW1); assay: SARM1 TIR NADase inhibitors, cell lysate, NAD-Glo luminescence (AID 1508614;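 active = compound whose remaining NAD level is above about 45 nM, limit read from the data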;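 also: higher remaining NAD means stronger inhibition of SARM1 NADase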); conditions: SAM-TIR HEK293T lysate NADase, at 1 µM, stronger effect = higher value
# [16] = target: Mitogen-activated protein kinase 7 (Homo sapiens) (UniProt Q13164); assay: ERK5 transactivation activators in reporter cells, primary screen, cell-based, HTS (AID 1508626;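 active = luciferase signal above three times the same-plate solvent-only control wells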;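 also: luciferase driven by Gal4-ERK5 fusion binding five Gal4 sites before minimal TATA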); conditions: HeLa Gal4-ERK5 transactivation, 18 h, at 5 µM, stronger effect = higher value
# F380Y = assay: modulators of BK channel variants, profiling panel, selectivity assay, cell-based, U2OS BacMam, thallium flux, beta subunits (AID 1259406); conditions: at 30 µM;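 also: initial slope of Thallos dye fluorescence rise after thallium is added; log ratio against the mean of 0.3% DMSO vehicle wells on the same plate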
# F380Y/beta2Delta = assay: as above; conditions: at 30 µM
# [17] = target: Calcium-activated potassium channel subunit alpha-1 (Homo sapiens) + Leucine-rich repeat-containing protein 26 (Homo sapiens) (UniProt Q12791+Q2I0M4); assay: as above; conditions: F380Y/Slo1WT/gamma1, at 30 µM
# [18] = measured here: epithelial PC-3E GFP cell survival
# [19] = measured here: mesenchymal TEM4-18 mCherry cell survival
# [20] = MELAS cybrid survival, CellTiter-Glo 48 h, stronger effect = higher value
# [21] = Rieske KO mouse fibroblast survival, CellTiter-Glo 72 h
# Sequence of 6-phosphogluconate dehydrogenase, decarboxylating (Homo sapiens) (P52209 whole entry, looked up): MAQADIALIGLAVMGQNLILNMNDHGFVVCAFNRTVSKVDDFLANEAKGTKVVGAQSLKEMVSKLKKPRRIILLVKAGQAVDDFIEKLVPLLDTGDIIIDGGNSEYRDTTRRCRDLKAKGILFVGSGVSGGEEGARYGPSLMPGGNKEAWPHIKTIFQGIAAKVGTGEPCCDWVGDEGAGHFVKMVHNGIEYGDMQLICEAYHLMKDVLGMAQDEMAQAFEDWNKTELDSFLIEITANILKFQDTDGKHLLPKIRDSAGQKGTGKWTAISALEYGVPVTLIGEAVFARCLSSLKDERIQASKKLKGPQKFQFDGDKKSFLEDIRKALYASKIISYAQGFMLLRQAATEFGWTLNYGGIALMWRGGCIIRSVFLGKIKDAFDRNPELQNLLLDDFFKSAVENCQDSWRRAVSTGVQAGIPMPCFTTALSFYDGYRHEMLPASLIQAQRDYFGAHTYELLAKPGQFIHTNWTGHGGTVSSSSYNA
# Sequence of NAD(+) hydrolase SARM1 (Homo sapiens) (Q6SZW1 whole entry, looked up, the tested form may be a part): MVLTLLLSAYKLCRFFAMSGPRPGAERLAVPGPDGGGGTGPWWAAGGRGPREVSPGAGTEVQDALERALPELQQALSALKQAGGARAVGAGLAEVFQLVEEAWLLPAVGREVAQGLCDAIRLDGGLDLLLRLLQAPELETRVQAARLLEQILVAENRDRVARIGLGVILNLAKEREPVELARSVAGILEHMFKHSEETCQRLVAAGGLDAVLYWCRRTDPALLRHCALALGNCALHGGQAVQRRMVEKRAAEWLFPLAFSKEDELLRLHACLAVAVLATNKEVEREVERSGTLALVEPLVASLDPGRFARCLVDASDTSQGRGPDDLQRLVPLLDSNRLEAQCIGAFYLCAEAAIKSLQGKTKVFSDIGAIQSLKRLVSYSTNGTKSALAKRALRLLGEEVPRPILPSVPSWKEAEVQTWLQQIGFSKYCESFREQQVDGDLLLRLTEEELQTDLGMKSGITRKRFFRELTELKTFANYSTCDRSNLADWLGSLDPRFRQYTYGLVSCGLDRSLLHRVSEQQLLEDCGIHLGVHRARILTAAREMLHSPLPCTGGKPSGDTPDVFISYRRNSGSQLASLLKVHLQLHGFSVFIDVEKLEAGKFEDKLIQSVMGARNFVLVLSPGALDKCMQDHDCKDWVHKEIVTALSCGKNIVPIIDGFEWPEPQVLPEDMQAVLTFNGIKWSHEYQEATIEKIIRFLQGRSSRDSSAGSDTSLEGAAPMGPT
# Sequence of Calcium-activated potassium channel subunit alpha-1 (Homo sapiens) + Leucine-rich repeat-containing protein 26 (Homo sapiens) (Q2I0M4 whole entry, looked up, one chain of several): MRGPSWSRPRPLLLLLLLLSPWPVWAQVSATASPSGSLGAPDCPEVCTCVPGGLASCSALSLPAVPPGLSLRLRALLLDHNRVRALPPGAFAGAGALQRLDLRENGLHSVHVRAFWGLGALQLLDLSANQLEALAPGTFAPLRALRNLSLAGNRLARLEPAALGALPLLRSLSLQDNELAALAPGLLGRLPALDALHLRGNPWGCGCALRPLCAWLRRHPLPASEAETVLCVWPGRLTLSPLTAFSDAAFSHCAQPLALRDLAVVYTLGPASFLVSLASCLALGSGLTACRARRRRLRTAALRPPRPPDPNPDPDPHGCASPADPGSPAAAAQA
# Sequence of Mitogen-activated protein kinase 7 (Homo sapiens) (Q13164 whole entry, looked up, the tested form may be a part): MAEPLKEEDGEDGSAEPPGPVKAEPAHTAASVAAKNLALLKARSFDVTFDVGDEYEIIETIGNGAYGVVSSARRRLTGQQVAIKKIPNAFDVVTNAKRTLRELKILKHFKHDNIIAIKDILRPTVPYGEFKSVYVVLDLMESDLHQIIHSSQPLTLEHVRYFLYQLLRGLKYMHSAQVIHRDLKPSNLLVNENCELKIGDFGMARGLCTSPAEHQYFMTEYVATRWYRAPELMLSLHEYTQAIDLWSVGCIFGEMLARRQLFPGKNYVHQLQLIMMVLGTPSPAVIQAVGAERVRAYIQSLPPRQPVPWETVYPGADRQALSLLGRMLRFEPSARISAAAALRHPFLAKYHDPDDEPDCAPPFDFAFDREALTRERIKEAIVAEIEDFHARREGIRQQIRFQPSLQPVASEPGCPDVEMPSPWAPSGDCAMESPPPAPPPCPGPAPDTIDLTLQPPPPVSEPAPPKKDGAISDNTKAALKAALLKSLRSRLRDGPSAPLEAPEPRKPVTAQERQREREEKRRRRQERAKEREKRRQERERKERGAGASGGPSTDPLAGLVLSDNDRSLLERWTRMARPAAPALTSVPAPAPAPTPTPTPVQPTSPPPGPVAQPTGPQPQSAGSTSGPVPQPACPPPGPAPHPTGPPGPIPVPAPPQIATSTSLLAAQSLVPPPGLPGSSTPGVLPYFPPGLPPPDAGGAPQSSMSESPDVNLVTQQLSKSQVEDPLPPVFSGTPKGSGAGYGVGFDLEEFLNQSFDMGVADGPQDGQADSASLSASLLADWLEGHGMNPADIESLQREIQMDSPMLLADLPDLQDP
smiles,measurement,setting,value
CC(=O)CCCCn1c(=O)c2c(ncn2C)n(C)c1=O,inhibition,[1],-5.15% (inactive)
same,inhibition,[2],-2.41% (inactive)
same,fluorescence ratio,[3],1 (inactive)
same,nuclear beta-catenin stimulation,[4]; at 10 µM,0.1% (inactive)
same,nuclear beta-catenin stimulation,"[4]; stimulation, at 2 µM",-0.8%
same,insulin secretion stimulation,[5],-1.6% (inactive)
same,viability decrease,[6],2.8% (inactive)
same,tube area decrease,[7],-8.3% (inactive)
same,GLP1 secretion stimulation,[8],1.9% (inactive)
same,inhibition of viability,[9],-8.4% (inactive)
same,viability decrease (inhibition),[10],52.4% (active)
same,viability decrease (inhibition),[11],10.8% (inactive)
same,inhibition,[12],4.74% (inactive)
same,red/green cell ratio (normalised),[13],1.09 (inactive)
same,normalised cell number,[13]; [18],1.25
same,normalised cell number,[13]; [19],1.37
same,z-score,[14]; [20],0.897 (inactive) and 0.351 (inactive)
same,z-score,[14]; [21],0.0131 and -0.0411
same,remaining NAD,[15],10 nM (inactive)
same,luciferase signal,[16],88 AU (inactive)
same,log fold change Tl+ flux,F380Y,0.00269 (inactive)
same,log fold change Tl+ flux,F380Y/beta2Delta,-0.0305 (inactive)
same,log fold change Tl+ flux,[17],-0.00624 (inactive)
c1ccc2c(c1)CCCC2C1=NCCN1 (configuration not stated),inhibition,[1],-4.09% (inactive)
same,inhibition,[2],-0.48% (inactive)
same,fluorescence ratio,[3],0.93 (inactive)
same,nuclear beta-catenin stimulation,[4]; at 10 µM,4.7% (inactive)
same,nuclear beta-catenin stimulation,"[4]; stimulation, at 2 µM",-0.1%
same,insulin secretion stimulation,[5],-0.4% (inactive)
same,viability decrease,[6],-30.2% (inactive)
same,tube area decrease,[7],-9.5% (inactive)
same,GLP1 secretion stimulation,[8],0.9% (inactive)
same,inhibition of viability,[9],0.6% (inactive)
same,viability decrease (inhibition),[10],11.2% (inactive)
same,viability decrease (inhibition),[11],-6.9% (inactive)
same,inhibition,[12],19.3% (inactive)
same,red/green cell ratio (normalised),[13],1.32 (inactive)
same,normalised cell number,[13]; [18],1.03
same,normalised cell number,[13]; [19],1.36
same,z-score,[14]; [20],-0.281 (inactive) and -0.833 (inactive)
same,z-score,[14]; [21],-0.176 and -0.558
same,remaining NAD,[15],10 nM (inactive)
same,luciferase signal,[16],44 AU (inactive)
same,log fold change Tl+ flux,F380Y,-0.0277 (inactive)
same,log fold change Tl+ flux,F380Y/beta2Delta,-0.0151 (inactive)
same,log fold change Tl+ flux,[17],0.0123 (inactive)
CN(C)CCCN1c2ccccc2Sc2ccc(Cl)cc21,inhibition,[1],-4.09% (inactive)
same,inhibition,[2],-1.24% (inactive)
same,fluorescence ratio,[3],0.91 (inactive)
same,nuclear beta-catenin stimulation,[4]; at 10 µM,5.5% (inactive)
same,nuclear beta-catenin stimulation,"[4]; stimulation, at 2 µM",0.9%
same,insulin secretion stimulation,[5],8.9% (inactive)
same,viability decrease,[6],82% (active)
same,tube area decrease,[7],68.7% (active)
same,GLP1 secretion stimulation,[8],15.5% (inactive)
same,inhibition of viability,[9],96.1% (active)
same,viability decrease (inhibition),[10],128% (active)
same,viability decrease (inhibition),[11],93.1% (active)
same,inhibition,[12],10.5% (inactive)
same,red/green cell ratio (normalised),[13],1.34 (inactive)
same,normalised cell number,[13]; [18],0.97
same,normalised cell number,[13]; [19],1.3
same,z-score,[14]; [20],2.27 (active) and 0.163 (inactive) and 0.651 (inactive)
same,z-score,[14]; [21],-0.778 and 0.446 and 0.902
same,remaining NAD,[15],10 nM (inactive)
same,luciferase signal,[16],68 AU (inactive)
same,log fold change Tl+ flux,F380Y,0.156 (active)
same,log fold change Tl+ flux,F380Y/beta2Delta,0.221 (active)
same,log fold change Tl+ flux,[17],0.0114 (inactive)
CCN(CC)CCOC(=O)c1ccc(N)cc1,inhibition,[1],-3.18% (inactive)
same,inhibition,[2],0.29% (inactive)
same,fluorescence ratio,[3],0.92 (inactive)
same,nuclear beta-catenin stimulation,[4]; at 10 µM,0.6% (inactive)
same,nuclear beta-catenin stimulation,"[4]; stimulation, at 2 µM",-0.3%
same,insulin secretion stimulation,[5],0.1% (inactive)
same,viability decrease,[6],2.8% (inactive)
same,tube area decrease,[7],7% (inactive)
same,GLP1 secretion stimulation,[8],-0.7% (inactive)
same,inhibition of viability,[9],4.2% (inactive)
same,viability decrease (inhibition),[10],56.5% (active)
same,viability decrease (inhibition),[11],1.05% (inactive)
same,inhibition,[12],2.32% (inactive)
same,red/green cell ratio (normalised),[13],1.08 (inactive)
same,normalised cell number,[13]; [18],0.95
same,normalised cell number,[13]; [19],1.03
same,z-score,[14]; [20],-0.214 (inactive) and -0.849 (inactive)
same,z-score,[14]; [21],-0.241 and -0.347
same,remaining NAD,[15],10 nM (inactive)
same,luciferase signal,[16],92 AU (inactive)
same,log fold change Tl+ flux,F380Y,-0.0653 (inactive)
same,log fold change Tl+ flux,F380Y/beta2Delta,0.0223 (inactive)
same,log fold change Tl+ flux,[17],0.0123 (inactive)
